Reference: the supplement of paper PMC9950053
Counter-ions that a name gives are not always drawn.

What follows are molecules tested on Danio rerio larvae (5 dpf) (assay: startle (activity period 16 minus period 15, 20-s interval sound) minus DMSO control (percentage points); higher = stronger startle response than DMSO larvae). Conditions: 10 µM; exposure time: 3 h pre-incubation + 3 h imaging.
Procedure: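 Wild-type 5 dpf zebrafish larvae (n=48 per drug, 96-well plates, 28.5 °C) were exposed to Tocris FDA-approved library compounds at 10 µM (0.1% DMSO) for 3 h before and 3 h during imaging. Images were taken every 6 s during visual (moving coloured lines) and acoustic stimuli, and larvae were tracked with the DeepLabCut-based Z-LaP Tracker. Each behavioural measure is the treated-group mean minus the DMSO vehicle control mean (n=844), in percentage points. This mapping covers compounds with 4-character plate codes.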
Molecule `O=C(Nc1c(Cl)cncc1Cl)c1ccc(OC(F)F)c(OCC2CC2)c1` [Roflumilast] has a startle of 3.93.
`CN(C)CC/C=C1/c2ccccc2COc2ccc(CC(=O)O)cc21` [Olopatadine hydrochloride] gave a startle of 1.07.
`CCOC(=O)[C@H](CCc1ccccc1)N[C@@H](C)C(=O)N1[C@H](C(=O)O)C[C@@H]2CCC[C@@H]21` [Ramipril] showed a startle of -0.503.
In the case of `CCOc1cc(CC(=O)N[C@@H](CC(C)C)c2ccccc2N2CCCCC2)ccc1C(=O)O` [Repaglinide], the startle is reported as -4.11.
For `COc1ccc([C@@H]2Sc3ccccc3N(CCN(C)C)C(=O)[C@@H]2OC(C)=O)cc1` [Diltiazem hydrochloride], the startle was 1.21.
`O=C(O)CCCc1ccccc1` [Sodium 4-Phenylbutyrate] gave a startle of -5.61.
For `CCC(=O)O[C@]1(C(=O)SCF)[C@H](C)C[C@H]2[C@@H]3C[C@H](F)C4=CC(=O)C=C[C@]4(C)[C@@]3(F)[C@@H](O)C[C@@]21C` [Fluticasone propionate], the startle was -2.41.
For `COc1ccc(C[C@@H](C)NC[C@H](O)c2ccc(O)c(NC=O)c2)cc1` [Arformoterol tartrate], the startle was -8.08.
`Cc1cc(C2CCCCC2)n(O)c(=O)c1` [Ciclopirox] gave a startle of -8.19.
Molecule `CCOC(=O)[C@H](CCc1ccccc1)N[C@H]1CCc2ccccc2N(CC(=O)O)C1=O` [Benazepril hydrochloride] has a startle of -0.0488.
Work on `Cn1cnc([N+](=O)[O-])c1Sc1ncnc2[nH]cnc12` [Azathioprine] yielded a startle of -0.818.
In the case of `CO[C@H]1/C=C/O[C@@]2(C)Oc3c(C)c(O)c4c(O)c(c5c(nc6cc(C)ccn65)c4c3C2=O)NC(=O)/C(C)=C\C=C\[C@H](C)[C@H](O)[C@@H](C)[C@@H](O)[C@@H](C)[C@H](OC(C)=O)[C@@H]1C` [Rifaximin], the startle is reported as 1.18.
`O=C(c1ccc(OCCN2CCCCC2)cc1)c1c(-c2ccc(O)cc2)sc2cc(O)ccc12` [Raloxifene hydrochloride] showed a startle of 2.55.
`CN1CC(=O)N2[C@H](c3ccc4c(c3)OCO4)c3[nH]c4ccccc4c3C[C@@H]2C1=O` [Tadalafil] was tested, and the startle was 8.43.
For `CC(=O)NC[C@H]1CN(c2ccc(N3CCOCC3)c(F)c2)C(=O)O1` [Linezolid], the startle was 2.73.
`COc1ccc(-c2ccc3cc(C(=O)O)ccc3c2)cc1C12CC3CC(CC(C3)C1)C2` [Adapalene] was tested, and the startle was -0.788.
`CC(=O)Oc1ccccc1C(=O)O` [Aspirin] was tested, and the startle was -4.
Molecule `CCOC(=O)N1CCC(=C2c3ccc(Cl)cc3CCc3cccnc32)CC1` [Loratidine] has a startle of 8.94.
With `COc1cccc2c1C(=O)c1c(O)c3c(c(O)c1C2=O)C[C@@](O)(C(=O)CO)C[C@@H]3O[C@H]1C[C@H](N)[C@H](O)[C@H](C)O1` [Doxorubicin hydrochloride] the startle was 3.54.
Work on `CC(=O)S[C@@H]1CC2=CC(=O)CC[C@]2(C)[C@H]2CC[C@@]3(C)[C@@H](CC[C@@]34CCC(=O)O4)[C@H]12` [Spironolactone] yielded a startle of 2.27.
`CN1CCN(CCCN2c3ccccc3Sc3ccc(Cl)cc32)CC1` [Prochlorperazine dimaleate] showed a startle of -8.12.
In the case of `Cc1ccc(NC(=O)c2ccc(CN3CCN(C)CC3)cc2)cc1Nc1nccc(-c2cccnc2)n1` [Imatinib mesylate], the startle is reported as 5.71.
`Clc1ccc(COC(Cn2ccnc2)c2ccc(Cl)cc2Cl)c(Cl)c1` (stereo not given) [Miconazole nitrate] was tested, and the startle was 5.64.
With `N[C@@H]1[C@H]2CN(c3nc4c(cc3F)c(=O)c(C(=O)O)cn4-c3ccc(F)cc3F)C[C@@H]12` [Trovafloxacin mesylate] the startle was -8.4.
Molecule `CCCCC(=O)N(Cc1ccc(-c2ccccc2-c2nnn[nH]2)cc1)[C@H](C(=O)O)C(C)C` [Valsartan] has a startle of 0.232.
For `CCc1ccc(CCOc2ccc(CC3SC(=O)NC3=O)cc2)nc1` (stereo not given) [Pioglitazone hydrochloride], the startle was -4.69.
`Cc1ccc(-c2cc(C(F)(F)F)nn2-c2ccc(S(N)(=O)=O)cc2)cc1` [Celecoxib] gave a startle of -8.09.
Work on `Nc1ncn([C@H]2C[C@H](O)[C@@H](CO)O2)c(=O)n1` [Decitabine] yielded a startle of -1.27.
In the case of `Nc1nc(Cl)nc2c1ncn2[C@@H]1O[C@H](CO)[C@@H](O)[C@@H]1F` [Clofarabine], the startle is reported as 5.12.
For `Cc1ccc(O)c([C@H](CCN(C(C)C)C(C)C)c2ccccc2)c1` [Tolterodine L-tartrate], the startle was -5.5.
With `Nc1cc(N2CCCCC2)nc(N)[n+]1[O-]` [Minoxidil] the startle was -1.64.
`O=C(NCC1CCCCN1)c1cc(OCC(F)(F)F)ccc1OCC(F)(F)F` (stereo not given) [Flecainide acetate] gave a startle of 4.84.
Work on `CCCCc1nc(Cl)c(CO)n1Cc1ccc(-c2ccccc2-c2nnn[nH]2)cc1` [Losartan potassium] yielded a startle of -0.225.
`CC(C)n1c(/C=C/C(O)CC(O)CC(=O)O)c(-c2ccc(F)cc2)c2ccccc21` (stereo not given) [Fluvastatin sodium] showed a startle of 3.68.
`C[C@]12CCC(=O)C=C1CC[C@@H]1[C@@H]2[C@@H](O)C[C@@]2(C)[C@H]1CC[C@]2(O)C(=O)CO` [Hydrocortisone] gave a startle of 0.463.
Work on `COc1cc(Nc2c(C#N)cnc3cc(OCCCN4CCN(C)CC4)c(OC)cc23)c(Cl)cc1Cl` [Bosutinib] yielded a startle of -0.373.
`CC1=Nc2ccc(Cl)cc2S(=O)(=O)N1` [Diazoxide] gave a startle of -4.34.
Molecule `OCCN(CCO)c1nc(N2CCCCC2)c2nc(N(CCO)CCO)nc(N3CCCCC3)c2n1` [Dipyridamole] has a startle of 7.7.
`Nc1nc(F)nc2c1ncn2[C@@H]1O[C@H](CO)[C@@H](O)[C@@H]1O` [Fludarabine] gave a startle of 4.52.
For `COc1c(C)c2c(c(O)c1C/C=C(\C)CCC(=O)O)C(=O)OC2` [Mycophenolic acid], the startle was 3.04.
